Measurements reported in the supplement of paper PMC13380429.

Tests used:
[1] = test system: Vero E6 infected with SARS-CoV-2; assay: morphology score (similarity to uninfected cells); higher = more like uninfected cells; settings: 24 h
[2] = test system: Vero E6 infected with SARS-CoV-2; assay: SARS-CoV-2 infection rate relative to infected DMSO; higher = more infection, active = 60 or less; settings: 24 h

Which morphology score [1] does the source give for `COc1ccc2[nH]c(C(=O)c3ccccc3)cc2c1` (0.833333 µM) here?
The morphology score was -0.112.

What about the SARS-CoV-2 infection rate [2] of the same molecule?
The SARS-CoV-2 infection rate was 110% (inactive).

Which morphology score [1] does the source give for `CCCCCCCCCCCCCCCCNc1ccc(C(=O)O)cc1` [cetaben] (10 µM) here?
Its morphology score is 0.21.

What about the SARS-CoV-2 infection rate [2] of the same molecule?
The SARS-CoV-2 infection rate was 91.5% (inactive).

With `Nc1ncnc2c1c(-c1cccc(OCc3ccccc3)c1)cn2C1CC(CN2CCCC2)C1` (stereo in doubt) (0.833333 µM) as the molecule, how does the morphology score [1] read?
The morphology score was 0.0762.

What about the SARS-CoV-2 infection rate [2] of the same molecule?
Its SARS-CoV-2 infection rate is 92% (inactive).

`N=C(N)NCCSSCCNC(=N)N` [guanidinoethyldisulfide-bicarbonate] (10 µM) was tested. Which morphology score [1] did it give?
The morphology score was 0.0245.

And the SARS-CoV-2 infection rate [2]?
Its SARS-CoV-2 infection rate is 107% (inactive).

How did the morphology score [1] turn out when `COc1cc(OC)c(/C=C2/C(=O)Nc3ccccc32)c(OC)c1` (10 µM) was run?
The morphology score was -0.0269.

What about the SARS-CoV-2 infection rate [2] of the same molecule?
Its SARS-CoV-2 infection rate is 96.5% (inactive).

Which results are given for `Cc1oc(-c2ccccc2)nc1CCOc1ccc(CC2SC(=O)NC2=O)c2sccc12` (centres undefined) [edaglitazone] (10 µM)?
morphology score [1]: 0.29; SARS-CoV-2 infection rate [2]: 90.5% (inactive)

Which results are given for `COc1cc2c(Oc3ccc(NC(=O)C4(C(=O)Nc5ccc(F)cc5)CC4)cc3F)ccnc2cc1OCCCN1CCOCC1` [foretinib] (10 µM)?
morphology score [1]: 0.152; SARS-CoV-2 infection rate [2]: 106% (inactive)

What does the source list for `Cc1c(S(=O)(=O)O)oc2c1C(=O)C(=O)c1c-2ccc2c1CCCC2(C)C` [sodium-tanshinone-II-A-sulfonate] (10 µM)?
morphology score [1]: 0.0001; SARS-CoV-2 infection rate [2]: 110% (inactive)

How did the morphology score [1] turn out when `O=C(O)/C=C/c1ccc(O)cc1` [naringeninic-acid] (10 µM) was run?
Its morphology score is 0.0231.

What about the SARS-CoV-2 infection rate [2] of the same molecule?
The SARS-CoV-2 infection rate was 102% (inactive).

`CCN(c1cc(-c2ccc(CN3CCOCC3)cc2)cc(C(=O)NCc2c(C)cc(C)[nH]c2=O)c1C)C1CCOCC1` [tazemetostat] (10 µM) was tested. Which morphology score [1] did it give?
Its morphology score is 0.0658.

What about the SARS-CoV-2 infection rate [2] of the same molecule?
Its SARS-CoV-2 infection rate is 104% (inactive).

`N#Cc1c(N)nc(SCc2ncc[nH]2)c(C#N)c1-c1ccc(O)cc1` (10 µM) was tested. Which morphology score [1] did it give?
Its morphology score is -0.0242.

And the SARS-CoV-2 infection rate [2]?
Its SARS-CoV-2 infection rate is 108% (inactive).

Which morphology score [1] does the source give for `NC(=O)CN1CCCC1=O` [piracetam] (10 µM) here?
The morphology score was -0.0282.

And the SARS-CoV-2 infection rate [2]?
Its SARS-CoV-2 infection rate is 96.5% (inactive).

Which morphology score [1] does the source give for `CC(CNS(=O)(=O)C(C)C)c1ccc(-c2ccc(C#N)cc2)cc1` (centres undefined) (10 µM) here?
The morphology score was -0.219.

And the SARS-CoV-2 infection rate [2]?
Its SARS-CoV-2 infection rate is 114% (inactive).

Which results are given for `COC(=O)N[C@@H](C)CNc1nccc(-c2cn(C(C)C)nc2-c2cc(Cl)cc(NS(C)(=O)=O)c2F)n1` [Encorafenib (LGX818)] (0.833333 µM)?
morphology score [1]: 0.0501; SARS-CoV-2 infection rate [2]: 95% (inactive)

`NC(=O)c1nc(Nc2ccccc2)sc1NC(=O)C1CCCCC1` (0.833333 µM) was tested. Which morphology score [1] did it give?
The morphology score was 0.0658.

What about the SARS-CoV-2 infection rate [2] of the same molecule?
The SARS-CoV-2 infection rate was 100% (inactive).

How did the morphology score [1] turn out when `CN[C@H](C(=O)N[C@H](C(=O)N(C)[C@H](/C=C(\C)C(=O)O)C(C)C)C(C)(C)C)C(C)(C)c1ccccc1` [taltobulin] (10 µM) was run?
The morphology score was -0.171.

And the SARS-CoV-2 infection rate [2]?
The SARS-CoV-2 infection rate was 98% (inactive).

Which morphology score [1] does the source give for `Nc1ncc2c(n1)CC(c1ccco1)CC2=O` (centres undefined) (10 µM) here?
Its morphology score is 0.0161.

What about the SARS-CoV-2 infection rate [2] of the same molecule?
The SARS-CoV-2 infection rate was 99% (inactive).

With `CC(=O)O[C@]1(C(C)=O)CC[C@H]2[C@@H]3C=C(C)C4=CC(=O)CC[C@@H]4[C@H]3CC[C@@]21C` [nomegestrol-acetate] (10 µM) as the molecule, how does the morphology score [1] read?
The morphology score was 0.147.

And the SARS-CoV-2 infection rate [2]?
Its SARS-CoV-2 infection rate is 95% (inactive).

How did the morphology score [1] turn out when `Cc1cc2nc3c(=O)[nH]c(=O)nc-3n(C[C@H](O)[C@H](O)[C@H](O)COP(=O)(O)O)c2cc1C` [riboflavin-5-phosphate-sodium] (10 µM) was run?
The morphology score was 0.173.

And the SARS-CoV-2 infection rate [2]?
Its SARS-CoV-2 infection rate is 102% (inactive).

With `FC(F)(F)C(F)(F)C(F)(F)N(C(F)(F)C(F)(F)C(F)(F)F)C(F)(F)C(F)(F)C(F)(F)F` [perfluamine] (10 µM) as the molecule, how does the morphology score [1] read?
Its morphology score is 0.16.

And the SARS-CoV-2 infection rate [2]?
The SARS-CoV-2 infection rate was 92.5% (inactive).

With `O=C(Nc1cccnc1)N1CCC(Cc2cccc(Oc3ccc(C(F)(F)F)cn3)c2)CC1` (0.833333 µM) as the molecule, how does the morphology score [1] read?
The morphology score was 0.191.

What about the SARS-CoV-2 infection rate [2] of the same molecule?
Its SARS-CoV-2 infection rate is 95.5% (inactive).

Which morphology score [1] does the source give for `COc1cccc([C@@H](C)NCCCc2ccccc2Cl)c1` [tecalcet] (10 µM) here?
The morphology score was 0.534.

And the SARS-CoV-2 infection rate [2]?
Its SARS-CoV-2 infection rate is 50.5% (active).

Which results are given for `CC(C)(C)C(=O)CN1C(=O)[C@H](NC(=O)Nc2cccc(C(=O)O)c2)CN(C2CCCCC2)c2ccccc21` [nastorazepide] (10 µM)?
morphology score [1]: -0.0136; SARS-CoV-2 infection rate [2]: 104% (inactive)

Which results are given for `CN(C)CCN(Cc1cccs1)c1ccccn1` [methapyrilene] (10 µM)?
morphology score [1]: -0.165; SARS-CoV-2 infection rate [2]: 113% (inactive)

What does the source list for `CCCC(=O)Nc1cccc(NC(=O)c2ccccc2Br)c1` (10 µM)?
morphology score [1]: -0.131; SARS-CoV-2 infection rate [2]: 110% (inactive)

What does the source list for `C=C[C@]1(C)C[C@@H](OC(=O)CSC(C)(C)CNC(=O)[C@H](N)C(C)C)[C@]2(C)[C@H](C)CC[C@]3(CCC(=O)[C@H]32)[C@@H](C)[C@@H]1O` [valnemulin] (10 µM)?
morphology score [1]: 0.0538; SARS-CoV-2 infection rate [2]: 116% (inactive)

What does the source list for `CC(=O)c1ccc2c(c1)N(CCCN(C)C)c1ccccc1S2` [acepromazine] (10 µM)?
morphology score [1]: 0.192; SARS-CoV-2 infection rate [2]: 104% (inactive)
